Measurements published in PubChem BioAssay.
Calls of active or inactive are those of the source.

Key:
[1] = small molecules captured by biotinylated probe aFSTL3 – biochemical, small-molecule microarray, fluorescence 635/667, stem cell growth factor project, primary screen (AID 1064); settings: higher = more signal;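 also: measures binding of the biotinylated anti-FSTL3 antibody to printed compounds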
[2] = binders from COS7 lysate, DM2A8 probe, primary screen, torsin A project, cell lysate, small-molecule microarray, fluorescence 635/667 (AID 1065); settings: higher = more signal, COS7 lysate expressing mutant human TOR1A
[3] = small molecules captured by biotinylated probe aFGF2 – biochemical, small-molecule microarray, fluorescence 635/667, stem cell growth factor project, primary screen (AID 1067); settings: higher = more signal;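 also: measures binding of biotinylated aFGF2 protein to printed compounds on slides; z-score merges feature fluorescence and signal-to-noise across triplicate slides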
[4] = small molecules captured by biotinylated probe aFGF10 – biochemical, small-molecule microarray, fluorescence 635/667, stem cell growth factor project, primary screen (AID 1071); settings: higher = more signal;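 also: score merges 667 nm spot intensity and signal to noise from triplicate slides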
[5] = molecular target: Neurogenic locus notch homolog protein 2 (Homo sapiens) (UniProt Q04721); assay: small molecules binding Notch2 protein – biochemical, small-molecule microarray, 635 nm fluorescence, stem cell growth factors, primary screen (AID 1073); settings: higher = more signal
[6] = molecular target: Pro-neuregulin-1, membrane-bound isoform (Homo sapiens) (UniProt Q02297); assay: small molecules binding neuregulin-1 protein – biochemical, small-molecule microarray, fluorescence 635/667, psychiatric disease protein project, primary screen (AID 1075); settings: NRG1 binding, 635 nm fluorescence, higher = more signal;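 also: score combines 667 nm spot fluorescence with signal to noise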
[7] = test system: Neuregulin-1 EGF-like domain; assay: small molecules binding NRG1 EGF domain – biochemical, small-molecule microarray, 635 nm fluorescence, primary screen (AID 1081); settings: higher = more signal;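 also: binding of the protein to compounds printed on small-molecule microarray slides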
[8] = FRG1 expression reporter modulators in myotubes – cell-based, C2C12 myotubes, firefly/Renilla luciferase, luminescence, FRG1 inhibition for FSHD, primary screen (AID 1084); settings: FRG1 promoter luciferase, higher = more signal, called active from +8 up or from −8 down
[9] = small molecules captured by biotinylated probe aFST – biochemical, small-molecule microarray, fluorescence 635/667, stem cell growth factor project, primary screen (AID 1086); settings: higher = more signal;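 also: score merges 667 nm fluorescence with signal-to-noise of each printed compound spot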
[10] = binders of probe aHhip on microarray, primary screen, stem cell growth factor project, biochemical, small-molecule microarray, fluorescence 635/667 (AID 1087); settings: higher = more signal;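 also: score merges spot fluorescence at 667nm with spot signal to noise ratio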

Sequence of Neurogenic locus notch homolog protein 2 (Homo sapiens) (Q04721 whole entry, looked up, canonical isoform): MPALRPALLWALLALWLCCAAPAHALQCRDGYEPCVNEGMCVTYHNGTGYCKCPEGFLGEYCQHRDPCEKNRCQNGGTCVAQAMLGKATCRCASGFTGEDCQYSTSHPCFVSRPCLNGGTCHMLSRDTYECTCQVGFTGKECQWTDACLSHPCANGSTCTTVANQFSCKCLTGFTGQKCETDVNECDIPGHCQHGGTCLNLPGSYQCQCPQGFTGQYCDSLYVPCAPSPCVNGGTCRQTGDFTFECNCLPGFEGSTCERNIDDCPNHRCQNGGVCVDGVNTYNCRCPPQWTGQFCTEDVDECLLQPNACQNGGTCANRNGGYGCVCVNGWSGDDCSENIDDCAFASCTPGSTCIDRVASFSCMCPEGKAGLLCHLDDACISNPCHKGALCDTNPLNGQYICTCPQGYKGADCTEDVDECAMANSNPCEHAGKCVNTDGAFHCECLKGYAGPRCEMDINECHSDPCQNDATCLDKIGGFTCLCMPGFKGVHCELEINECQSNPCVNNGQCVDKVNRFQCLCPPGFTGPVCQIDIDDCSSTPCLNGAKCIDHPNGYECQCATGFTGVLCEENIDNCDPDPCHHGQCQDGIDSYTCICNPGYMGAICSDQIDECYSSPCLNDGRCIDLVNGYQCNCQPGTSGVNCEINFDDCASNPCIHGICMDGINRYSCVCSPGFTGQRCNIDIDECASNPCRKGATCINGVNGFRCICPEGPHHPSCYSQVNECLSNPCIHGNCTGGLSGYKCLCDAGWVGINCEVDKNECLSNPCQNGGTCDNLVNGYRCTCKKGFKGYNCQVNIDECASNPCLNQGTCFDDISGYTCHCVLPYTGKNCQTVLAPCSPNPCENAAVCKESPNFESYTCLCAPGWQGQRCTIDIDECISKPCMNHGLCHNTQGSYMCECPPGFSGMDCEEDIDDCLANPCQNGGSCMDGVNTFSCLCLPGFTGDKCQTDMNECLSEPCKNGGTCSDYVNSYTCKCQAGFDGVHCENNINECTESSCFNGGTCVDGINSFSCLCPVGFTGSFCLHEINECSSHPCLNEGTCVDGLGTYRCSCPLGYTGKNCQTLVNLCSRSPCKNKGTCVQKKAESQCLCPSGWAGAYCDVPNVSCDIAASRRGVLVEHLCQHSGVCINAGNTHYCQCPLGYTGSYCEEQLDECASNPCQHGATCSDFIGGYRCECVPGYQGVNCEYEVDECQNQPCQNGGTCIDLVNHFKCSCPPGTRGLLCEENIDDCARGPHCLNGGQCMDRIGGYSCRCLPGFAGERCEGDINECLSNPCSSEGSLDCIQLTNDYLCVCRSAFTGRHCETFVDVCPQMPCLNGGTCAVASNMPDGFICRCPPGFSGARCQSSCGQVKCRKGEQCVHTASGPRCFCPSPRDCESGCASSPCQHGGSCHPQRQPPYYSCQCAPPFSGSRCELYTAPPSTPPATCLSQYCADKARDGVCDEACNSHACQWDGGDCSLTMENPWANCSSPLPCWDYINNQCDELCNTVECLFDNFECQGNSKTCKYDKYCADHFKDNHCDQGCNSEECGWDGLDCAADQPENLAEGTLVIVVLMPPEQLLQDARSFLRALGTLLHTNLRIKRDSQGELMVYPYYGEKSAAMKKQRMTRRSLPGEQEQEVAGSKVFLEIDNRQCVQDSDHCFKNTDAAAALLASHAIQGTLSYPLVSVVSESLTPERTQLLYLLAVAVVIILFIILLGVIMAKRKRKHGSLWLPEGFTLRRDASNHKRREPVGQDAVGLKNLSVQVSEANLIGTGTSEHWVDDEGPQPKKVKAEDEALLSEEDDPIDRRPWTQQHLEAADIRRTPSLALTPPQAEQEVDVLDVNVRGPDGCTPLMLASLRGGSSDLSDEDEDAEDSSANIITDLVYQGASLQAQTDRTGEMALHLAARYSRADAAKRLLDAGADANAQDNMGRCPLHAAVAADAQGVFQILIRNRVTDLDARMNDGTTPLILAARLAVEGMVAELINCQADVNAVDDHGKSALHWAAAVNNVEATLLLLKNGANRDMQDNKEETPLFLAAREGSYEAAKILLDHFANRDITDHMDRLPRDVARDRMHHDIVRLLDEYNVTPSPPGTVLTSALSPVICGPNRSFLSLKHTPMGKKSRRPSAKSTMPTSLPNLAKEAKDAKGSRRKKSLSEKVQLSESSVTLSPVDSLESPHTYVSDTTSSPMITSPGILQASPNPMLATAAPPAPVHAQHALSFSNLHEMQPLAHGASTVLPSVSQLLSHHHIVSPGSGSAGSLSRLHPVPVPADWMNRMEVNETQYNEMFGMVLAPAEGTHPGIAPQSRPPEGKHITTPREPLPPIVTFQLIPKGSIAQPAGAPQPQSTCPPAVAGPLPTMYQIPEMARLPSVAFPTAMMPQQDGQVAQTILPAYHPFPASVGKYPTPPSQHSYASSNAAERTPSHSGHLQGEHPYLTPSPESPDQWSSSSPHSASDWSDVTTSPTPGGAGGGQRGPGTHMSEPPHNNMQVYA
Sequence of Pro-neuregulin-1, membrane-bound isoform (Homo sapiens) (Q02297 whole entry, looked up, the tested form may be a part, canonical isoform): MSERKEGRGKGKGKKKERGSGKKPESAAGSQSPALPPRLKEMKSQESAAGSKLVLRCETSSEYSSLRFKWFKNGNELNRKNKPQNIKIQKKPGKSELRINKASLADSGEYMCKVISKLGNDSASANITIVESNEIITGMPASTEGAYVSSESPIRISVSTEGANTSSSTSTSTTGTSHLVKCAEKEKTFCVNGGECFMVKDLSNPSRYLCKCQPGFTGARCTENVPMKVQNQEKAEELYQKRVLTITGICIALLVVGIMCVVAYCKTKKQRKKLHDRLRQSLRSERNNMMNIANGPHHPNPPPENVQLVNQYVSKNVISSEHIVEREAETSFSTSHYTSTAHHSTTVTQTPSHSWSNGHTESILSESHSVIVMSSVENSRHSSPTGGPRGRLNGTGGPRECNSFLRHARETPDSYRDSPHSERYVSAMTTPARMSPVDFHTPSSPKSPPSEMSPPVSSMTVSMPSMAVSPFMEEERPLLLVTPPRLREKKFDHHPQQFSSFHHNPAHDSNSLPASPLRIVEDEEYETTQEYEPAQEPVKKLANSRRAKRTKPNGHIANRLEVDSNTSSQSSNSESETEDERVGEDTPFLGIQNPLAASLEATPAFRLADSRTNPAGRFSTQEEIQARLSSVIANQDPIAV

SMILES	composite z-score [1]	composite z-score [2]	composite z-score [3]	composite z-score [4]	composite z-score [5]	composite z-score [6]	composite z-score [7]	z-score [8]	composite z-score [9]	composite z-score [10]
CON=Cc1ccc(C(=O)N2[C@H](c3ccc(C)cc3)[C@@H](C)CC[C@H]2C(=O)OC)cc1	-0.13	0.486	-0.134	0.363	0.489	0.424	0.843	0.0346 (inactive)	0.267	-0.236
COC(=O)CC=C[C@@H](C)[C@@H](C=NOCC[C@@H]1C=C[C@H](OC(C)=O)[C@@H](COC(C)=O)O1)NS(=O)(=O)c1ccc(C)cc1	-0.186	1.86	-0.129	-0.371	-0.134	-0.512	-0.123	0.0469 (inactive)	0.153	-0.0296
C=CC[C@@H]1C=C[C@H](ON=C[C@@H](C)[C@H](OCc2ccccc2)C(C)C)[C@@H](CO)O1	-0.227	-0.14	0.342	-0.433	-1.1	-0.241	-0.255	0.715 (inactive)	-0.0578	-0.0618
CC(CCN1CCCc2nc(C)c(C)cc21)=NOC(C)CN1CCCCc2nc(C)c(C)cc21 (stereo not given)	-0.213	0.854	0.0766	0.644	1.51	0.303	1.13	1.21 (inactive)	1.09	0.815
COC(=O)CC=C[C@@H](C)[C@@H](C=NOC[C@H]1O[C@H](c2ccccc2)C=C[C@@H]1Oc1ccc(OC)cc1)OC	-0.309	-0.0766	-0.14	0.304	-0.639	-0.549	-0.282	0.532 (inactive)	-0.251	0.0373
COc1cccc([C@H]2Oc3ccc(OC)cc3C(=NO[C@@H](C)c3cn([C@H](CO)Cc4ccccc4)nn3)[C@@H]2O)c1	-0.234	-0.346	-0.133	0.226	-0.188	0.428	-0.123	0.213 (inactive)	0.105	-0.134
COC(=O)CC=C[C@@H](C)[C@@H](C=NO[C@H](C)c1cn([C@H](CO)Cc2ccccc2)nn1)NS(=O)(=O)c1ccc(C)cc1	-0.468	2.12	-0.165	-0.147	-0.303	-0.211	0.0224	-0.25 (inactive)	0.227	-0.251
CO[C@H]1COC(=O)[C@@H](C)COC(=O)[C@@H](OCc2ccccc2)C=C[C@@H]1C	-0.133	-0.606	-0.121	0.206	-0.663	-0.297	-0.546	-0.412 (inactive)	-0.155	0.0277
CC(CCN1CCCCc2nc(C)c(C)cc21)=NOC[C@@H](O)COCc1ccco1	-0.471	2.6	-0.242	0.0106	0.296	-1.03	0.298	-0.0255 (inactive)	0.193	0.259
C[n+]1ccc(-c2ccc(CO)cc2)cc1	0.772	-0.688	-0.131	-0.116	1.08	0.0728	0.0658	0.65 (inactive)	-0.0846	0.0053
CO[C@@H]1C=CCC(=O)N[C@@H](C)C(=O)OC[C@@H](OC)[C@H](C)CCCC(=O)OC[C@H]1C	-0.198	2.55	-0.129	0.361	0.0208	-0.677	-0.951	0.313 (inactive)	-0.331	0.176
C[C@H]1COC(=O)[C@@H]2CCCN2C(=O)[C@@H](C)COC(=O)[C@H](Cc2ccccc2)NC1=O	-0.596	0.142	-0.183	0.525	0.731	-0.147	0.184	-0.0297 (inactive)	0.761	-0.0645
CO[C@H]1COC(=O)CCC[C@@H](C)[C@H](OC)COC(=O)[C@@H]2CCCN2C(=O)CC=C[C@@H]1C	-0.442	2.09	-0.294	-0.142	-0.164	-0.508	0.505	0.362 (inactive)	-0.194	0.113
C[C@H]1CC[C@H]2C(=O)OC(CO)CN2[C@@H]1c1ccc(Br)cc1 (stereo not given in full)	-0.321	0.414	-0.145	-0.0786	-0.453	-0.365	0.374	-0.761 (inactive)	-0.104	-0.0645
CCOC(=O)[C@H](Cc1ccccc1)NC(=O)CCC1CC(OC(=O)NCc2cccc3ccccc23)CC2(CCCC(COC(=O)NCc3cccc(C(F)(F)F)c3)O2)O1 (stereo not given in full)	-0.223	-0.549	-0.0934	0.19	0.211	0.567	0.74	-1.05 (inactive)	-0.143	-0.0645
C#CCCCON=C1[C@H]2CCn3c(=O)n(C)c(=O)n3[C@H]2[C@H](O)[C@@H]2O[C@H]12	-0.454	0.588	0.0624	0.382	1.05	-0.0714	0.58	0.678 (inactive)	0.159	0.535
CO[C@H]1COC(=O)[C@@H](Cc2ccccc2)NC(=O)[C@@H](C)COC(=O)CCC[C@@H]1C	-0.388	0.433	-0.0319	0.286	0.106	-0.203	-0.361	-0.224 (inactive)	0.23	-0.0391
CC(C)CON=C1[C@H]2CCn3c(=O)n(Cc4cc5c(cc4Cl)OCO5)c(=O)n3[C@H]2[C@H](O)[C@@H]2O[C@H]12	-0.293	0.493	-0.079	0.258	0.394	0.142	0.497	0.354 (inactive)	0.0082	0.235
CCOC(=O)[C@H](Cc1ccccc1)NC(=O)CCC1CC(OC(=O)NCc2cccc3ccccc23)CC2(CCCC(COC(=O)NCCC(C)C)O2)O1 (stereo not given in full)	-0.499	0.283	-0.0895	0.0687	-0.756	-0.348	0.751	1.41 (inactive)	-0.219	-0.0994
CC(C)CON=C1C[C@@H](O)[C@@H](O)[C@@H]2[C@@H]3C(=O)N(Cc4ccc5c(c4)OCO5)C(=O)[C@@H]3CC[C@H]12	-0.504	-0.111	-0.149	0.715	0.392	1.01	1	-0.261 (inactive)	0.0313	-0.0645
CCN1C(=O)[C@H]2[C@H]3[C@H](O)[C@H](O)CC(=NOC[C@H]4O[C@H](c5ccccc5)C=C[C@@H]4Oc4ccc(OC)cc4)[C@@H]3CC[C@H]2C1=O	-0.0474	0.174	0.0338	0.999	0.887	0.488	0.953	0.52 (inactive)	0.0352	0.351
CCOC(=O)[C@H](CC(C)C)NC(=O)CCC1CC(OC(=O)NCc2ccc3c(c2)OCO3)CC2(CCCC(COC(=O)NCC(c3ccccc3)c3ccccc3)O2)O1 (stereo not given in full)	-0.354	-0.168	-0.0692	0.229	0.129	0.49	1.17	2.69 (inactive)	0.344	-0.0994
CCCNC(=O)OC[C@H]1O[C@H](CCON=Cc2ccc(C(=O)N3[C@H](c4ccc(C)cc4)[C@@H](C)CC[C@H]3C(=O)OC)cc2)C=C[C@@H]1Oc1ccc(OC)cc1	-0.52	0.304	-0.173	0.335	0.458	0.448	0.51	0.868 (inactive)	0.598	-0.102
CC[C@@H](c1ccccc1)n1c(=O)n2n(c1=O)[C@H]1[C@H](O)[C@@H]3O[C@@H]3C(=O)[C@H]1CC2	-0.66	-0.283	-0.103	0.335	0.395	-0.0023	-0.088	0.327 (inactive)	0.0182	0.0373
COc1ccc(O[C@@H]2[C@H](O)CO[C@@H]2C=Cc2ccccc2)cc1	-0.277	0.232	-0.0482	0.336	-0.0587	0.46	0.102	-0.136 (inactive)	0.0116	0.281
CC(C)(C)N1C(=O)[C@H]2[C@H]3[C@H](O)C=CC(=O)[C@@H]3CC[C@H]2C1=O	-0.623	0.0741	-0.132	0.412	0.437	-0.261	0.368	-0.757 (inactive)	0.229	0.0251
CO[C@H]1COC(=O)CC=C[C@@H](C)[C@H](OC)COC(=O)CCC[C@@H]1C	-0.344	1.58	-0.187	0.238	-0.438	-0.35	-0.137	0.444 (inactive)	-0.126	0.176
